# Screens deposited in PubChem by several laboratories.
# sEH act: activators of human soluble epoxide hydrolase | activation, % at 2 µM | AID 717 | purified human sEH enzymatic activity, activator screen | P34913 | 91,000 compounds, 0.04% hits; in the data active = activation above about 37%
# sEH inh: soluble epoxide hydrolase (human) inhibition; 91,000 compounds, 0.34% hits; inhibition, % at 2 µM; AID 707; recombinant human sEH enzymatic activity assay; in the data active = inhibition above about 80%
# Cav32 inh: human Cav3.2 channel inhibition, primary screen | O95180 | Cav3.2-expressing cells, Fluo-4 calcium fluorescence FDSS; hits give low values | B-score at 10 µM | 100,000 compounds, 4% hits | AID 449739;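 active = single-dose well whose peak fluorescence ratio is a statistical outlier from its plate by either plate-standardised score or position-corrected B-score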
# PostGolgi yeast: growth inhibition of a yeast mutant, post-Golgi transport screen. post-Golgi transport phenotypic cell assay. inhibition, % at 10 µM. 98,000 compounds, 0.9% hits. AID 739;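 also: yeast cells grown in 1536-well plates; yeast grown about 18 h at 30C before absorbance read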
# PostGolgi ctrl: inhibits growth of the yeast control strain. inhibition, % at 10 µM. 98,000 compounds, 5% hits. efflux-deficient yeast background strain, growth absorbance A615, 16 h. AID 738
# An asterisk follows results filed as active; x = no result shown. Sampled rows, rich in hits. Any-hit rate of the full collection: about 7.8%. Rule as the data show it, unless noted: active = inhibition above about 30%; inactive = the rest.
SMILES,sEH act,sEH inh,Cav32 inh,PostGolgi yeast,PostGolgi ctrl
COC(=O)c1ccccc1NC(=O)c1cccc(COc2ccccc2Cl)c1,4.3,-3.0,-4.19,2.2,0.3
CCOC(=O)C1CCN(C(=O)CN(c2cccc(C(F)(F)F)c2)S(C)(=O)=O)CC1,5.5,-8.1,-0.501,8.4,-1.8
Cc1nnc(NC(=O)c2oc3c(ccc4ccccc43)c2C)s1,x,x,-0.656,0.0,22.7
COc1cccc(Cn2nnc(C(=O)NCc3ccccc3Cl)c2N)c1,5.6,-5.0,-3.91*,-5.5,20.5
CCc1ccccc1NC(=O)/C(=C/c1ccco1)c1ccccc1,-1.1,-4.7,-5.54*,-2.2,34.9*
COc1ccc(NC(=O)Nc2cccc(C)n2)cc1,x,x,-4.24*,1.8,5.6
Cc1ccc(Nc2c([N+](=O)[O-])c(=O)n(C)c3ccccc23)cc1C,11.3,-12.5,-1.36,-0.2,15.3
CCOc1cc(C(=O)Nc2cccc3ncccc23)cc(OCC)c1OCC,7.7,-7.4,0.0623,19.5,0.6
CCOc1ccc(OCc2ccc(C(=O)N3CCc4ccccc4C3)o2)cc1,-2.2,5.2,-2.78*,-11.1,14.0
COc1nc(NCc2ccco2)nc(N2CCC(C)CC2)n1,-5.6,6.3,x,15.9,8.4
Cc1nn(C(C)C(=O)Nc2sc3c(c2C#N)CCCC3)c(C)c1[N+](=O)[O-] (centres undefined),-3.4,5.1,-3.28*,0.0,12.2
O=C(CN1C(=O)c2ccccc2S1(=O)=O)Nc1ccc(S(=O)(=O)N2CCCCC2)cc1,-83.4,83.1*,x,-15.7,12.4
Fc1ccc(-c2cc3nc4c(c(N5CCOCC5)n3n2)CCCC4)cc1,-9.0,6.3,-4.23,18.8,57.1*
O=C(NC1CCCCC1)N1CCCC1,10.4,-7.2,1.18,x,x
Cc1cccc(NC(=O)Nc2cccc(C#N)c2)n1,x,x,-4.17*,1.9,29.0
CSc1cccc(NC(=O)/C=C/c2ccccc2)c1,-17.8,16.4,-6.34*,-9.4,-1.0
O=C(O)C1CC(O)CN1C(=O)c1ccco1 (centres undefined),-5.0,7.2,0.319,4.0,8.3
Cc1cccc(OCCCCc2c(C)n[nH]c2C)c1,9.9,-9.6,-5.83*,3.1,18.1
COC(=O)Nc1ccc(S(=O)(=O)N2c3ccccc3CCC2C)cc1 (centres undefined),x,x,-7.24*,-2.4,34.2*
COC(=O)CSc1nc(-c2ccccc2)c2c(c1C#N)CCCC2,1.4,-1.4,-2.81,0.8,7.0
O=C(Nc1ccccc1F)c1ccc(-n2cncn2)nc1,-9.3,7.4,x,3.1,3.0
CN(C)S(=O)(=O)c1cccc(NC(=O)COC(=O)c2ccc(Br)o2)c1,-1.6,5.0,-0.453,-1.3,5.8
CCOC(=O)N1CCN(CC(O)COCCC23CC4CC(CC(C4)C2)C3)CC1 (centres undefined),-1.5,0.1,-1.76,3.9,31.0*
CN1CCN(c2nc3ccccc3nc2C(C#N)C(=O)OC2CCCCC2)CC1 (centres undefined),-7.4,7.3,0.00868,2.0,16.9
O=C(O)CCC(=O)Nc1ccccc1C(=O)NCc1ccco1,3.9,-0.5,-0.0835,x,x
SMILES,sEH act,sEH inh,Cav32 inh,PostGolgi yeast,PostGolgi ctrl
Cc1cc(C)nc(NC(=O)CSc2ccccn2)n1,x,x,0.234,-0.6,-13.3
Cc1ccccc1OCC(=O)O/N=C(\N)Cc1ccc(Cl)cc1,-11.6,13.7,-0.0359,-0.9,11.1
CCSc1nc(N)nc(-c2cccs2)c1C#N,x,x,x,28.4,40.3*
Cc1ccc(NC(=O)CSc2nnc(CCNC(=O)OC(C)(C)C)o2)c(C)c1,3.7,-4.7,0.944,-2.0,34.9*
CCOc1ccc(N(Cc2cc3ccc(C)cc3[nH]c2=O)S(C)(=O)=O)cc1,-2.3,0.4,-0.649,21.3,3.1
O=C(Cc1ccccc1)Nc1ccc(NC(=O)c2ccco2)nc1,-5.1,5.3,0.658,0.2,-4.4
Cc1cccc(Cn2c(N3CCCCC3C)nc3c2c(=O)[nH]c(=O)n3C)c1 (centres undefined),x,x,-3.76*,1.4,30.8*
CCOc1ccc(/C=N/n2c(SC)nnc2-c2ccccc2)cc1OCC,4.6,-1.6,0.279,-1.1,20.8
CCCCn1c(N)c(N(CCC(C)C)C(=O)CSc2nnc(C)s2)c(=O)[nH]c1=O,4.5,-5.1,-0.105,-3.7,9.7
Cc1ccc(C)c(OCCCC(=O)Nc2nccs2)c1,4.2,-3.2,-4.62*,6.0,17.6
CCOc1ccc(NC(=O)c2cccc3c2C(=O)N(CCOC)C3)cc1,3.1,-3.8,0.0417,2.7,30.7*
Cc1ccc(Cn2ccc(NC(=O)CCSc3nc(-c4ccco4)cc(C(F)(F)F)n3)n2)cc1,10.3,-10.4,-8.99*,2.0,49.8*
N#Cc1nc(-c2cccs2)oc1NCc1ccc2c(c1)OCO2,7.9,-4.7,-5.62*,-2.3,12.9
Cc1nnc(NC(=O)Oc2ccccc2)s1,14.5,-15.9,-0.265,-8.0,8.2
CCN(CC)S(=O)(=O)c1ccc2c(c1)C(=NO)c1cc(S(=O)(=O)N(CC)CC)ccc1-2,-4.6,7.7,-5.75*,x,x
Cc1cccc(NC(=S)NN(Cc2ccccc2)c2ccccc2)c1C,14.5,-13.6,-4.85*,-2.4,13.9
CCN(CC)CCP(=O)(c1ccccc1)c1ccccc1,5.7,-6.4,-4*,4.7,-9.5
O=c1[nH]c2ccc(S(=O)(=O)N3CCN(c4ccccc4F)CC3)cc2s1,x,x,1.88,-5.1,30.8*
O=C(c1cc2sccc2n1Cc1ccc(F)cc1)N1CCCc2ccccc21,5.1,-5.1,-3.79*,x,x
COc1ccc(Cn2c(/C=C/c3ccccc3)nc3ccccc32)cc1,x,x,-2.91,16.5,42.5*
CCC(Cc1ccccc1)NC(=O)C1CCN(S(=O)(=O)c2c(C)noc2C)CC1 (centres undefined),-9.7,7.9,1.17,0.0,-9.6
Cc1ccc(NC(=O)c2cccc3c2C(=O)N(C2CCCCC2)C3)cc1,7.0,-4.9,-0.755,9.8,44.0*
N#Cc1c(NC(=O)CSc2n[nH]c(Cc3ccccc3)n2)oc(-c2ccccc2)c1-c1ccccc1,5.0,-5.3,-6.36*,4.3,14.9
CC1CCCC(C)N1C(=O)c1cccc2c1-c1ccccc1/C2=N/O (centres undefined),10.8,-6.7,-6.39*,x,x
CCOC(=O)N1CCN(c2nc(SC)nc3sc4c(c23)CC(C)(C)OC4)CC1,x,x,-4.65*,x,x
O=S1(=O)C=C(Oc2ccc(F)cc2)c2ccccc21,-4.0,4.5,-0.272,4.5,-8.5
CCOc1ccc(NC(=O)CNC(=O)c2cn(-c3ccccc3OC)c(=O)c3ccccc23)cc1,6.3,-4.0,-1.88,-1.8,-4.5
Nc1ccc(-c2nc3c(Cl)c(N)ccc3[nH]2)cc1,0.7,-0.5,0.0507,6.1,33.1*
CCN(CC)C(=S)Sc1c(-c2ccccc2)c2cc(Cl)ccc2[nH]c1=O,-11.4,11.3,-1.16,18.2,32.0*
O=C(Nc1ccccc1Sc1ccccc1)c1ccccc1F,14.7,-18.2,-1.61,x,x
